From PubChem
gsp ag: agonists of gsp mutant (McCune-Albright syndrome). Potency, µM (doses to about 76.9 µM), without a hit: top-dose activation (cAMP increase), hits mostly activators. 0.13% of 340,000 active. gsp mutant cells, cAMP HTRF, 30 min. AID 624287; active means well fitted activation curve with a large enough effect; inconclusive means small, poorly fitted or top-dose-only effect, or another doubt; inactive means no such curve, though single readings can be large or run the other way; cell line not stated here;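 further: phosphodiesterase inhibitor Ro 20-1724 added with compounds to block cAMP breakdown; potency means the concentration at half of the fitted maximal effect; nearly all actives have a fitted effect of over 60% in size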
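Cells in DMEM/10% FBS with G418 were pretreated with compounds in DMSO plus […] (300 uM stock) for 30 min at 37C. cAMP was measured by HTRF (cAMP-d2 plus anti-cAMP antibody-K) after 30 min at room temperature.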
TRPV1 PAM: enhances activation of the human vanilloid receptor TRPV1. Q8NER1. TRPV1-expressing cells, Fluo-8 calcium influx, capsaicin EC20 potentiation. potentiation, % at 8.33 µM. 0.02% of 320,000 active. AID 540277; in the data active means potentiation above about 80%; inconclusive means between about 30% and that limit; further: 0% is about no effect
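Cells expressing TRPV1 were dye-loaded with Fluo-8 and read kinetically: 10 s baseline, 3 min after compound (agonist portion), then 2 min after EC20 capsaicin (allosteric enhancer portion). Calcium-bound dye fluorescence at 480/520 nm.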
RXFP1 agonist: activates the human relaxin receptor RXFP1. Q9HBX9. Potency, µM (titrated, usually from 57.5 µM), inactives show at the top dose activation, usual class: activators. 0.3% of 370,000 active. HEK293T-RXFP1 cAMP TR-FRET, 30 min; response scale: percent of porcine relaxin response, buffer zero; active means well fitted activation curve with a large enough effect; inconclusive means small, poorly fitted or top-dose-only effect; further: potency means the concentration at half of the fitted maximal effect; on the % scale 0 is the no-effect control and ±100 the full control effect; nearly all actives have a fitted effect of over 60% in size
Target sequence (Q9HBX9 whole entry, looked up): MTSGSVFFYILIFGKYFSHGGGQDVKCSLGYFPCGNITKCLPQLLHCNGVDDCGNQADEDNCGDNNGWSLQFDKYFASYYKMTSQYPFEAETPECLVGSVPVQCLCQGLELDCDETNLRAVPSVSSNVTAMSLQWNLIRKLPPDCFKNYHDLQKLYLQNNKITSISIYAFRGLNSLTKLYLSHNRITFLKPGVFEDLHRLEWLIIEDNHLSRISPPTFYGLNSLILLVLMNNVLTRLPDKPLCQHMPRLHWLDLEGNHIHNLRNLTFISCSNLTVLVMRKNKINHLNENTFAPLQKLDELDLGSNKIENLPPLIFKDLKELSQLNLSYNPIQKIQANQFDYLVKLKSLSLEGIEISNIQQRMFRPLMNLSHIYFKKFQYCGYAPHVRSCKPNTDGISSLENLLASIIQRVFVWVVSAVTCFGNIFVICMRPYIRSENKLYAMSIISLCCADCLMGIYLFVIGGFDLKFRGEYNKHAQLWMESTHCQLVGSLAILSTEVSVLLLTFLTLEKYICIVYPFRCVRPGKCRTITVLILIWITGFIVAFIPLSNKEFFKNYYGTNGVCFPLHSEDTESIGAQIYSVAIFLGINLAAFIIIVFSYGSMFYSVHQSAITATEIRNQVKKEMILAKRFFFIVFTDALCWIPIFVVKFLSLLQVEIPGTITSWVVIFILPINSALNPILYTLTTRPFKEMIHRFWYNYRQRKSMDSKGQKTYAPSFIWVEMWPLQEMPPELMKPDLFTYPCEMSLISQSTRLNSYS
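cAMP rise read by TR-FRET after 30 min, 37C compound exposure (up to 58 uM) in RXFP1-transfected HEK293 cells with Ro 20174 present. EC50 from Hill-equation fits, with 29 nM porcine relaxin as 100% and buffer as basal.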
TRPV1 ag: agonists of human vanilloid receptor 1 (TRPV1). Q8NER1. TRPV1-expressing cells, Fluo-8 calcium influx, agonist mode. activation, % at 8.33 µM. 0.19% of 320,000 active; in the data active means activation above about 80%; inconclusive means between about 30% and that limit; further: 0% is about no effect
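TRPV1-expressing cells were cultured overnight at 35.5C and loaded with Fluo-8 calcium dye for 40 to 90 min at room temperature. After a 10 s baseline, compound was added and calcium influx was read kinetically for 3 min (ex 480/em 520 nm).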
gsp antag: gsp mutant antagonism; gsp-mutant cells, cAMP HTRF, 30 min; Potency, µM (doses to about 76.9 µM), inactives show top-dose activity change, negative = inhibition, most hits filed as inhibitors; 0.4% of 340,000 active; calls by dose curve; cell line not stated here;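 further: intracellular cAMP measured with PDE inhibitor Ro 20-1724 present during compound exposure; potency means the concentration at half of the fitted maximal effect; on the % scale 0 is the no-effect control and ±100 the full control effect; nearly all actives have a fitted effect of over 65% in size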
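Cells in G418 medium, seeded 16-24 h, 37C; buffer exchange to DPBS + 1 mM CaCl2, 0.5 mM MgCl2, 0.05% BSA; cpds in DMSO + […] (300 uM stock), 30 min 37C; HTRF cAMP detection.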
RXFP1 antagonist: antagonists of human relaxin receptor RXFP1; AID 1259400; 0.59% of 350,000 active; HEK293-RXFP1, relaxin-stimulated cAMP HTRF, 30 min; active compounds read low; activity change, negative = inhibition, % at 57.5 µM;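 active means activity change of -60% or lower, but not beyond a set lower limit; inconclusive means change between -60% and -40%, or beyond the set limit; inactive means change above -40%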; further: on the % scale 0 is the no-effect control and ±100 the full control effect
* = called active by the depositor; [ ] = another dose, or the depositor's remark. In the library only some 1.1% were active in any assay of this set; here they are far more common.

Results for Cc1ccc(C)c(N2CCN(C(=O)c3cccc(-n4c(C)nc5cccnc54)c3)CC2)c1 ?
RXFP1 agonist: 1%; RXFP1 antagonist: -70*

What do the screens show for `Cc1cc(C)c(C)c(S(=O)(=O)N2CCN(c3ccc(O)cc3)CC2)c1C`?
gsp ag: 15%[15.4 µM]; TRPV1 PAM: -9; RXFP1 agonist: 1%; TRPV1 ag: 6; RXFP1 antagonist: -24

What do the screens show for `COc1ccc(N(Cc2cccs2)C(=O)c2ccc(C(C)(C)C)cc2)cc1`?
RXFP1 agonist: -1%; RXFP1 antagonist: -73*

What do the screens show for `CCn1c(COc2cccc(C)c2)nnc1SCC(=O)Nc1cccc(C(=O)OC)c1`?
gsp ag: -2%; TRPV1 PAM: -2; RXFP1 agonist: 1%; TRPV1 ag: 16; gsp antag: 28µM*; RXFP1 antagonist: -5

How did Cc1[nH][nH]c(=O)c1C(c1ccc(-c2cccc(C(=O)O)c2)o1)c1c(C)[nH][nH]c1=O do in these assays?
gsp ag: -6%; TRPV1 PAM: 11; RXFP1 agonist: 4%; TRPV1 ag: 4; gsp antag: -2%; RXFP1 antagonist: 6

What do the screens show for `Cc1cccc(C)c1NC(=O)C1CCCN1S(=O)(=O)c1cccc2nsnc12` (stereo not given)?
RXFP1 agonist: 1%; RXFP1 antagonist: -1

What do the screens show for `O=C(NCc1ccccc1)c1cccc2c1C(=O)c1ccc(/C=C/c3ccccc3)cc1S2(=O)=O`?
gsp ag: -42%; gsp antag: 10%

What do the screens show for `O=C1c2ccccc2-c2onc3c(N4CCN(CCO)CC4)cc(N4CCN(C(=O)c5ccco5)CC4)c1c23`?
gsp ag: -13%[15.4 µM]; TRPV1 PAM: -2; RXFP1 agonist: 2%; TRPV1 ag: 1; gsp antag: 18µM*; RXFP1 antagonist: -32

How did O=C(OCc1nc2ccccc2[nH]1)C12CC3CC(CC(C3)C1)C2 do in these assays?
gsp ag: 11%; TRPV1 PAM: -7; RXFP1 agonist: 2%; TRPV1 ag: inconclusive; gsp antag: 35µM*; RXFP1 antagonist: 4

How did O=C(NCC(c1ccccc1)c1ccccc1)c1nn(-c2ccccc2Cl)nc1CO do in these assays?
RXFP1 agonist: 1%; RXFP1 antagonist: -66*

What do the screens show for `N/C(=N\OC(=O)c1ccc(Cl)cc1)c1nonc1N`?
gsp ag: 8%; TRPV1 PAM: -1; RXFP1 agonist: -1%; TRPV1 ag: 81*; gsp antag: 2%; RXFP1 antagonist: -15

What do the screens show for `Cc1ccnc(Nc2nc(-c3ccc(Cl)cc3)cs2)c1`?
gsp ag: inconclusive; TRPV1 PAM: 11; RXFP1 agonist: 0%; TRPV1 ag: 11; gsp antag: 6%; RXFP1 antagonist: -3

What do the screens show for `NC(=O)c1nsc(C(=O)N(c2ccc(Cl)cc2)C(C(=O)NCC2CCCO2)c2cccs2)c1N` (stereo not given)?
gsp ag: -16%; TRPV1 PAM: 0; RXFP1 agonist: 2%; TRPV1 ag: 5; gsp antag: inconclusive; RXFP1 antagonist: -62*

What do the screens show for `CC(C)Cn1c(=O)c2sccc2n2c(CCCC(=O)N3CCN(c4ccc(F)cc4)CC3)nnc12`?
RXFP1 agonist: 5%; RXFP1 antagonist: -7

How did CCCCC(CC)CNC(=O)CC(C)OC(=O)CCC(=O)O (stereo not given) do in these assays?
RXFP1 antagonist: 6

Results for Cc1ccc(C(=O)NCC(c2cccnc2)N2CCc3ccccc3C2)cc1C (stereo not given) ?
RXFP1 agonist: -1%; RXFP1 antagonist: -25

What do the screens show for `COc1cccc(-c2nnc(NC(=O)c3ccc(S(=O)(=O)N4CC(C)OC(C)C4)cc3)o2)c1` (stereo not given)?
gsp ag: -13%; TRPV1 PAM: 22; RXFP1 agonist: 0%; TRPV1 ag: -7; gsp antag: 35µM*; RXFP1 antagonist: 16
